Laboratory results reported in PubChem BioAssay AID431 (Sanford-Burnham Center for Chemical Genomics, 2006).
The campaign covered roughly 63,000 compounds. About 1,100 (1.7%) were called active. The entries come from a sample that favours actives as a whole. Potency and affinity values are given separately. Unmarked numbers belong to inactive results.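 How the source made its calls: active means compounds whose percent cytotoxicity in the single-dose primary screen, scaled between solvent and toxic-drug controls, exceeds 50; inactive means the rest.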

Assay: viability loss of HPDE-C7K cells – cell-based, fluorescence, HTS, primary screen (AID 431);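 further: 0% = DMSO solvent wells and 100% = doxorubicin-treated wells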
Conditions: HPDE-C7K KRASV12 cells, Alamar Blue viability, 48 h; at 10 µM; stronger effect = higher value
`CCOC(=O)Cn1c(-c2nonc2NC(=O)c2ccccc2F)nc2ccccc21` showed a cytotoxicity of 41%. With `CN(Cc1cc2ccccc2[nH]c1=O)S(=O)(=O)c1ccccc1` the cytotoxicity was -6.2%. For `COC(=O)Cc1cc(=O)n(-c2nc3ccccc3s2)[nH]1`, the cytotoxicity was 87.9% (active). Work on `CCCc1nc(SCC(=O)N2CCN(c3ccccc3)CC2)c2c(=O)n(C)c(=O)n(C)c2n1` yielded a cytotoxicity of 0.7%. With `Cc1ccc(C2C(C#N)=C(N)Oc3nc(-c4ccccc4)[nH]c32)o1` (stereo not drawn) the cytotoxicity was 0.6%. `Cc1csc2nc3ccccc3c(=O)n12` showed a cytotoxicity of 2.6%. For `Cc1onc(-c2ccccc2Cl)c1C(N)=O`, the cytotoxicity was 8%. Compound `CCn1c(N)c(C(=O)NCc2ccco2)sc1=S` has a cytotoxicity of -5.3%. Compound `O=C(NC1CCN(C(=O)N2c3ccccc3Sc3ccccc32)CC1)c1ccco1` has a cytotoxicity of -3.7%. `Cc1ccc2c(c1)c(C)c(C)n2CC(O)Cn1nc(C)cc1C` (stereo not drawn) gave a cytotoxicity of -6.3%. Work on `CCC(=O)c1ccc(O)cc1` yielded a cytotoxicity of -12%. In the case of `Cc1[nH]nc(-c2ccc(O)cc2O)c1-c1ccc(Cl)cc1`, the cytotoxicity is reported as 53.9% (active). With `Cc1occc1-c1nc(-c2ccccn2)no1` the cytotoxicity was -13.5%. In the case of `CCn1c2ccccc2c2cc(CN3CCN(C(=O)c4ccco4)CC3)ccc21`, the cytotoxicity is reported as -16%. For `CC1CN(S(=O)(=O)c2ccc(C(=O)Nc3nnc(-c4ccc5c(c4)CCCC5)o3)cc2)CC(C)O1` (stereo not drawn), the cytotoxicity was 33.7%. With `Cc1c(C(=O)OCC2CCCO2)[nH]c2c1C(=O)CC(c1ccco1)C2` (stereo not drawn) the cytotoxicity was 53.3% (active). With `CN(C1CCCCC1)S(=O)(=O)c1ccc(NC(=O)C2CCCCC2C(=O)O)cc1` (stereo not drawn) the cytotoxicity was -5.7%. `c1ccc(Cn2nnc3c(N4CCCC4)ncnc32)cc1` gave a cytotoxicity of 8.8%. With `O=C(NC1CCCCC1)c1ccc(Cn2cc(Br)cn2)o1` the cytotoxicity was -12.9%. For `Cc1cccc(Cn2cnc3c(nnn3Cc3ccc(Cl)cc3)c2=O)c1`, the cytotoxicity was -2.1%. In the case of `CN(C)c1oc(-c2ccc(OCc3ccc(Cl)cc3)cc2)nc1C#N`, the cytotoxicity is reported as 51.7% (active). `COCCCNC(=O)c1c(N)n(/N=C/c2cccnc2)c2nc3ccccc3nc12` showed a cytotoxicity of 22.5%. `COc1cccc(C2CC(c3ccc(C)cc3)Nc3nc(N)nn32)c1` (stereo not drawn) showed a cytotoxicity of 1.4%. With `O=C(c1ccco1)N1CCN(c2nc(C3CC3)nc3sc4c(c23)CCCC4)CC1` the cytotoxicity was 50.9% (active). `Cc1ccccc1-c1noc(-c2ccc(O)cc2)n1` showed a cytotoxicity of 29.6%. With `CCc1nc2ccccc2c(C(=O)OCC(=O)Nc2ccc(S(=O)(=O)N3CCOCC3)cc2)c1C` the cytotoxicity was 43.3%. In the case of `CC(C)C[C@H](N)c1nnc(S(=O)(=O)Cc2cccc(F)c2)o1`, the cytotoxicity is reported as -7.4%. Work on `C=CCOC(=O)CC(NC(=O)c1ccccc1)c1ccccc1` (stereo not drawn) yielded a cytotoxicity of -11.4%. `O=c1oc2cc(O)ccc2c2c1CCCC2` gave a cytotoxicity of 30.5%. In the case of `C=CCOC(=O)C1=C(C)NC(C)=C(C(=O)OCC=C)C1c1ccc(O)cc1`, the cytotoxicity is reported as 1.1%. Work on `C/C(Cl)=C\Cn1c(N2CCCCCC2)nc2c1c(=O)n(C)c(=O)n2C` yielded a cytotoxicity of 12%. With `COc1ccc(-c2ccc(-c3noc(-c4ccco4)n3)c(OC)n2)cc1` the cytotoxicity was 9.8%. For `Cc1cccn2c(=O)c(/C=N/O)c(N3CCCCC3)nc12`, the cytotoxicity was 3.4%. `COc1ccc(C2CCCN2C(=O)Nc2ccc(F)cc2)cc1OC` (stereo not drawn) gave a cytotoxicity of -15.2%. `CCOC(=O)c1[nH]c(C)c(C(=O)Nc2ccc(C)c(F)c2)c1C` gave a cytotoxicity of 0.8%. In the case of `CC(=O)c1c(C)nc(-c2ccc3c(c2)OCO3)n1O`, the cytotoxicity is reported as -5.4%. `Cc1ccc(NC(=O)CC(O)(C(F)(F)F)C(F)(F)F)c(Br)c1` showed a cytotoxicity of -6.8%. With `CN(C)c1ccc(/C=[N+](\[O-])C2SC(=S)N(C)C2(C)C)cc1` (stereo not drawn) the cytotoxicity was -16.8%. `COc1ccc(CNC(=O)C2CCCN2S(=O)(=O)c2ccc(S(=O)(=O)N(C)C)cc2)cc1` (stereo not drawn) gave a cytotoxicity of -14.8%. `CCOC(=O)c1[nH]c2ccc(F)cc2c1N=C(C)N(CC)CC` showed a cytotoxicity of -17.4%. `COC(=O)c1cccc(NC(=O)CSc2nnc(COc3cccc(C)c3)n2C)c1` showed a cytotoxicity of -15.1%. Work on `CCOC(=O)CSc1nnc(CNC(=O)c2ccco2)n1C` yielded a cytotoxicity of -0.1%. In the case of `CCn1c(=O)c(C(=O)Nn2c(C)nc3ccccc3c2=O)c(O)c2ccccc21`, the cytotoxicity is reported as 17.6%. `CCOC(=O)c1[nH]c2ccc(OCC)cc2c1NC(=O)CN1CCN(c2ccccn2)CC1` gave a cytotoxicity of 0.9%. For `Cc1cccc2cc(C(c3nnnn3CC3CCCO3)N3CCc4ccccc4C3)c(=O)[nH]c12` (stereo not drawn), the cytotoxicity was -7.5%. In the case of `O=C(Nc1cc(Cl)ccc1O)c1cc2n(n1)C(C(F)(F)F)CC(c1ccc3c(c1)OCO3)N2` (stereo not drawn), the cytotoxicity is reported as -19.1%. Compound `O=C1c2ccccc2NC(c2ccccc2)N1Cc1ccco1` (stereo not drawn) has a cytotoxicity of -5.8%. With `O=C(NCC1CCCO1)C1CCN(C(=O)c2ccc(Cl)cc2)CC1` (stereo not drawn) the cytotoxicity was -4.1%. `CCOc1ccc(OC(=O)c2cccnc2)cc1` showed a cytotoxicity of 10.2%. For `Cc1cc(C)n(CC(O)Cn2c3ccccc3c3ccccc32)c(=O)n1` (stereo not drawn), the cytotoxicity was 11.5%. For `C=Cn1ccnc1P(=S)(c1ccc2c(c1)c1ccccc1n2CC)c1nccn1C=C`, the cytotoxicity was 63.9% (active). For `CCOc1ccc(S(=O)(=O)Nc2cc(OC)ccc2OC)cc1`, the cytotoxicity was 75.9% (active). For `Cc1cc(C)c(C#N)c(Nc2ccc3c(c2)OCCO3)n1`, the cytotoxicity was 11.2%. Compound `CCNC(=O)CP(=O)(c1ccccc1)c1ccccc1` has a cytotoxicity of 1.9%. In the case of `CCc1nnc(NC(=O)c2c(O)c3cccc4c3n(c2=O)CC4)s1`, the cytotoxicity is reported as 50% (active). With `O=C(NCCCN1CCN(c2ccccc2F)CC1)Nc1ccc(F)cc1` the cytotoxicity was -10.3%. `CC(C)CC(=O)Nc1c2c(nn1-c1ccc(F)cc1)CSC2` showed a cytotoxicity of -0.6%. `COC(=O)C(NC(=O)c1ccccc1)=C(C)C` gave a cytotoxicity of -16.9%. `Cc1nc2nc(Cc3ccccc3)nn2c(C)c1Cl` showed a cytotoxicity of 0.4%. Work on `Fc1ccc(C2=Nn3c(nnc3-c3n[nH]c4c3CCC4)SC2)cc1` yielded a cytotoxicity of 1.2%. With `N#Cc1c(-c2ccco2)nc(SCc2ccc(F)cc2)[nH]c1=O` the cytotoxicity was 68.9% (active). Work on `Cc1ccc(C(=O)N2CCCC2)cc1S(=O)(=O)Nc1ccccc1` yielded a cytotoxicity of -7%. Compound `O=C(Nc1ccc(-c2nc3ccccc3o2)cc1)C1CCCO1` (stereo not drawn) has a cytotoxicity of 5.9%. `CCc1[nH]nc2c1C(C(C)C)C(C#N)=C(N)O2` (stereo not drawn) showed a cytotoxicity of -20.8%. `CCCCn1cnc2sc3c(c2c1=N)CCCC3` showed a cytotoxicity of -7.6%. Compound `O=C(Nc1ccccc1-c1nc2ccccc2s1)c1ccco1` has a cytotoxicity of 7.5%. Compound `Cc1nnc2n(Cc3ccccc3)c(=O)c3c4c(sc3n12)CN(Cc1ccccc1)CC4` has a cytotoxicity of 1.6%. Work on `CC(C)CCNC(=O)CN(C(=O)CCC(=O)Nc1ccccn1)c1ccc2c(c1)OCO2` yielded a cytotoxicity of -9.3%. `CCOc1cccc(C(=O)Nc2ccc(N3CCN(S(C)(=O)=O)CC3)cc2)c1` gave a cytotoxicity of -10%. For `CCN(CC)c1ccc(C(=O)Nc2cccc(F)c2)cc1`, the cytotoxicity was 57.4% (active). For `COc1cc(NC(=O)C2C3C=CC(C3)C2C(=O)O)c(OC)cc1Cl` (stereo not drawn), the cytotoxicity was 2.1%. Work on `Cc1noc(C)c1COC(=O)CCc1nc2ccccc2s1` yielded a cytotoxicity of -2.7%. Compound `CCOc1ccc2[nH]c(=O)c(CN(Cc3ccco3)C(=O)c3ccc(Br)cc3)cc2c1` has a cytotoxicity of 21.8%. Compound `c1coc(CNc2ncnc3sc4c(c23)CCCCC4)c1` has a cytotoxicity of -13.4%. Compound `CCOC(=O)Cc1csc(NC(=O)c2c(-c3c(F)cccc3Cl)noc2C)n1` has a cytotoxicity of -8.5%. With `O=C(NCCCN1CCN(CCCNC(=O)c2ccccc2F)CC1)c1ccccc1F` the cytotoxicity was -23.8%. With `CCC(=O)O[C@@H]1CC(=O)O[C@H](C)CC=CC=C[C@@H](O)[C@H](C)C[C@H](CC=O)[C@H](O[C@H]2O[C@H](C)[C@@H](O[C@H]3C[C@@](C)(O)[C@@H](OC(=O)CC)[C@H](C)O3)[C@H](N(C)C)[C@H]2O)[C@H]1OC` the cytotoxicity was -0.4%. `CCCCCCNC(=O)c1c(O)c2ccccc2[nH]c1=O` showed a cytotoxicity of -1.5%. `COc1ccc2c(c1)Cc1sc(NC(=O)c3cccs3)nc1-2` showed a cytotoxicity of -6.8%. For `COc1ccc(OC)c(Nc2nc(N)nc(-c3cc4ccccc4o3)n2)c1`, the cytotoxicity was 1.5%. Work on `CCOCCCNS(=O)(=O)c1ccc2c(c1)OCCO2` yielded a cytotoxicity of 11.2%. `COc1cccc(C2=CC(c3ccc(OC)c(OC)c3OC)n3nnnc3N2)c1` (stereo not drawn) gave a cytotoxicity of -4.5%. `COc1ccc(C(N)=O)cc1N` showed a cytotoxicity of -1%. Compound `CC(C)C(=O)N1CCc2cc(-c3csc(N)n3)ccc21` has a cytotoxicity of -1%. Work on `Cc1c(S(=O)(=O)N2CCN(c3cccc(C(F)(F)F)c3)CC2)c(=O)n(C)c(=O)n1C` yielded a cytotoxicity of 5.8%. In the case of `CSc1nc(N2CCN(CCO)CC2)c2sc3nc(-c4ccco4)c4c(c3c2n1)CCC4`, the cytotoxicity is reported as 4.4%. With `N#C/C(=C\c1ccco1)Sc1nc2ccccc2s1` the cytotoxicity was 43.6%. With `CC1=CC(C)C2C(=O)N(CCC[N+](C)(C)C)C(=O)C2C1` (stereo not drawn) the cytotoxicity was 14.9%. `O=C(Nc1ccccc1)c1ccc(S(=O)(=O)NCC2CCCO2)cc1` (stereo not drawn) gave a cytotoxicity of -7.8%. `N#C/C(=C(\O)c1ccco1)c1ccccn1` showed a cytotoxicity of -1.4%. Work on `CN(C)c1oc(-c2ccc(OCc3ccccc3)cc2)nc1C#N` yielded a cytotoxicity of -8.5%. Work on `O=[n+]1cc(-c2ccc(F)cc2)n([O-])c2c1CCC2` yielded a cytotoxicity of -13.4%. Work on `Cc1ccc(S(=O)(=O)NC2CCOC(C)(C)C2)cc1` (stereo not drawn) yielded a cytotoxicity of -15.4%. For `Cc1occc1C(=O)Nc1cccc(C(=O)NCc2ccccc2)c1`, the cytotoxicity was -17.7%. Compound `CCN(CC)c1ccc2cc(-c3nc4ccccc4[nH]3)c(=O)oc2c1` has a cytotoxicity of 42.2%. With `CC(=O)Nc1nc(C)c(Oc2ccccc2)c(=O)[nH]1` the cytotoxicity was 6.8%. Work on `CC1Cn2c(nnc2-c2cccc(Cl)c2)S1` (stereo not drawn) yielded a cytotoxicity of 3.6%. In the case of `CCOC(=O)CSc1nc2cc(OCC)ccc2cc1C#N`, the cytotoxicity is reported as 56.4% (active).
